This is an account of results in the supplement of paper PMC6555819.

This assay has as its system PPARg DBDmut IVT, anti-PPARg (DBD mutation: PPARg1 K132A/R137A, NR concentration 270 nM). As to the kind of experiment: PBM binding z-score (relative to random genomic background probes); higher = stronger binding; sequences stand for … in GC…GCGATTGACAGCGTAGAATGAAGG
The gist of the method:
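Each nuclear receptor dimer, without ligand, was incubated for 1 h on custom Agilent 4×180K protein-binding microarrays. Binding was detected with antibodies against each partner (one per run), and scanned fluorescence was regression-normalized. The binding z-scores are referenced to random human genomic background probes.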
As for ATCTCTAGGTAAAGATAGTTCGGTGAATGCAAAT, the PBM binding z-score worked out at 0.789.

With TCTAGCAGTCCAGAGGGTCACTCAAGAGGTACGG, the PBM binding z-score is -0.476.

Turning to CCTAGCAGGCCAATCTGGGACACTCAAGGCTTGA, the PBM binding z-score is -0.94.

As to TCTGACAGGTGAAGGTAACTCAGGTACGCAGTCG, the PBM binding z-score was -0.0142.

Sequence TATACAGGCTCAAAGGCCAGAGTACGAATGTCGA registered a PBM binding z-score of 0.281.

With GGAACGAGGGCATTCGAGTTAATAGCATGGCGAT, the PBM binding z-score was -0.5.

Take CCTACTGGGCCAATGGTCATTGATTCCAATGCTC: the PBM binding z-score was -0.523.

GCTGCTAGGTCAACTGATGGTCGGCTAAAGCTCG gave a PBM binding z-score of -0.469.

Regarding ACTCGGAGGACCAAGGTCAGAGCTACGCCAGTGA, the PBM binding z-score was -0.608.

As to GGAACGAAGGCAAAGTTGATAGCATCTGTCGACG, the PBM binding z-score came to 0.0461.

In the case of GGAACGAGGGCATGCGAGTTGATAGCATGGCGAT, the PBM binding z-score was -0.663.

Sequence TCTTGTAGATCACGCAGGTTAAGAAAGCCTGAGT registered a PBM binding z-score of 0.645.

Consider TCTTGTAGAACAAGCAGGTTAAGAAAGCCTGAGT, for which the PBM binding z-score is -0.0834.

Turning to AATACCGGGTCATCGTAGGCCAGAGTACGCACAG, the PBM binding z-score stood at 2.08.

For CCTAGCAGGCCAATCTGAGTCACTCAAGGCTTGA, the PBM binding z-score is -1.49.

AGTCAAAGTTCATCTAGGTAAGGTAAGATATGCT gave a PBM binding z-score of 0.676.

As to AGAACAAGGGCAATGAGTTGATAGCACGGGTGGC, the PBM binding z-score is -0.527.

CAAACTAGGGCACAGAGGTCAAAGTCCGTGCGTA gave a PBM binding z-score of 2.72.

As to ATCGAAAGGTCGACGGGGTGAGTATACACCGTTT, the PBM binding z-score turned out to be 0.814.

Sequence TAGCCGAGGTCATGGGCCAGTATACCACGCGAAC displayed a PBM binding z-score of 0.953.

TCTAGTTGGTCACGGAGGTAACACACGACGGGTA: the PBM binding z-score is 0.805.

CCTACTGGGCCAGGGTCATTGATCAGTCAAAGCA gave a PBM binding z-score of -0.896.

Take TCTGCTAGGTCAACGATGGACAGCTAATCTGCTA: the PBM binding z-score is 0.358.

With TCATATAGGTAAAGGTTAAAGTCGAACGATATGA, the PBM binding z-score came to 1.86.

The sequence ACTAGTAGGCCAAGTTTGGGTCACTCAAACAAAG gave a PBM binding z-score of 0.699.

The sequence TCTTGTAGAACAGCAGGTTAAGAAAGCTGGCCAA displayed a PBM binding z-score of -0.593.

CCTATTAGTTGACCATAAGGGCTACCGAAGCTCG came in with a PBM binding z-score of 0.311.

The sequence GCAGACAGGTGAAACGCGGGTAACTCAGGGTGGC gave a PBM binding z-score of -1.01.

CCTAGTTGGTCAGGAGGTCAAACACCGGATATGA: the PBM binding z-score came to 0.259.

Regarding TCGAGTAGGTTACAAATGGGGCATTCAGCTTTCT, the PBM binding z-score is -0.201.

In turn, GCTGCTAGGTCAGGTAGGTCAGCTAACGGGTACG registered a PBM binding z-score of -0.592.

The sequence CCTAGTTGGTGAAGGTCACACACGCTATAGGTAC yielded a PBM binding z-score of 0.782.

Regarding CTACCAAGGTGAACAAGGCCGTTGATTACTATTC, the PBM binding z-score was -0.28.

The sequence TATACAGGGTCAAAGGCCAGAGTCCGAATGTCGA registered a PBM binding z-score of 0.522.

Consider CGTCCAAGGTCAAAGGTCAGTGTAGAGATGACGG, for which the PBM binding z-score was 1.64.

The sequence GTACGAAGGTGAATAGGTCGTTGATGAGTAGGCG yielded a PBM binding z-score of -0.129.

Consider CCTTACGGGTCAAGGTTATAGTACGGGTGGTACG, for which the PBM binding z-score is -0.326.

For ACAATGAGGTTATTAAGATCAGGGAATTGCGGTC, the PBM binding z-score was 1.25.

In turn, TCGAGTAGGTTACCAATGGGGCACTCAGCTTTCT had a PBM binding z-score of 0.223.

For the sequence CCTACTGGGCCATTCAGAGGTCCTTGATCATATG, the PBM binding z-score stood at 0.127.
